According to PubChem BioAssay AID2316 (Broad Institute, 2010):
The whole screen tested about 29,000 compounds, of which fewer than 10 were called active. Only a sample is shown. Values without a mark were called inactive. How the calls were made is not given here.

test: activators reversing PD-1 mediated T-cell inhibition, primary screen, luminescence, primary human CD4 T cells, PD-L1 beads (AID 2316); details: CellTiter-Glo 96 h, stronger effect = higher value;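 further: 0% = median vehicle wells and 100% = positive control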

Row | SMILES | activation [%]
1 | O=c1c2ccccc2nc(SCc2ccc(F)cc2)n1-c1ccccc1 | -10.1
2 | COC(=O)c1ccc(C(=O)OC)c(NC(=O)COc2ccc(C)cc2)c1 | -5.39
3 | O=C(Nc1ccc(C23CC4CC(CC(C4)C2)C3)cc1)c1cccs1 | 0.396
4 | C/C=C1\C2C=C(C)CC1(N)c1ccc(=O)[nH]c1C2 (stereo unspecified) | 0.91
5 | COc1cccc2cc(C(=O)Nc3sc4c(c3C(N)=O)CCCCC4)c(=O)oc12 | 3.77
6 | COc1ccc(S(=O)(=O)Nc2ccc3c(c2)C(=O)N([C@H](C)CO)C[C@@H](C)[C@H](CN(C)S(=O)(=O)c2ccc(C)cc2)O3)cc1 | 0.261
7 | COc1ccc(Oc2ccc(NC(=O)CCC(=O)O)cc2)cc1 | 0.302
8 | C[C@@H]1CN([C@H](C)CO)C(=O)Cc2cc(NC(=O)Cc3ccccc3)ccc2O[C@@H]1CN(C)Cc1ccccc1 | 1.25
9 | O=C(CN1CCOCC1)Nc1sc2c(c1C(=O)Nc1ccc(Br)cc1)CCC2 | -2.1
10 | C[C@@H]1CN([C@@H](C)CO)C(=O)c2cc(NS(=O)(=O)c3ccc(Cl)cc3)ccc2O[C@H]1CN(C)S(=O)(=O)c1cn(C)cn1 | -1.79
11 | COc1cc(C=Nc2ccc(Cl)cc2)ccc1OC(=O)/C=C/c1cccs1 | -0.177
12 | CCO/C([O-])=N\c1c[n+](N2CCOCC2)no1 | 0.71
13 | C[C@@H]1CN([C@H](C)CO)C(=O)c2cc(NC(=O)Cc3ccccc3)ccc2O[C@@H]1CN(C)CC1CCCCC1 | -0.76
14 | C[C@@H]1CCCCO[C@@H](CN(C)C(=O)NC2CCCCC2)[C@@H](C)CN([C@H](C)CO)C(=O)c2cc(NC(=O)CCCCCC(=O)Nc3ccccc3N)ccc2O1 | 0.709
15 | Cc1ccc(-n2c(C)nc3sc4c(c3c2=O)CCC4)cc1 | -4.12
16 | CC(=O)c1cccc(NC(=O)CN(c2ccc(F)c(Cl)c2)S(C)(=O)=O)c1 | 2.89
17 | C[C@@H]1CN([C@H](C)CO)C(=O)Cc2cc(NC(=O)C3CCCCC3)ccc2O[C@@H]1CN(C)Cc1ccc(C(F)(F)F)cc1 | -3.12
18 | CC1=Nn2c(Cn3nnc4ccccc43)nnc2SC1 | 0.665
19 | CC(=O)c1cccc(NC(=O)CN(C2CCCCC2)S(=O)(=O)c2ccccc2)c1 | -2.41
20 | CC(C)NC(=O)Nc1ccc2c(c1)C(=O)N([C@@H](C)CO)C[C@H](C)[C@@H](CN(C)C)O2 | 0.0718
21 | CCCOC(=O)C1=C(C)N(CC)C(=O)NC1c1ccccc1Cl (stereo unspecified) | -0.396
